A selection: hits, their analogues and other compounds. The true share with any hit is near 3.4%.
CendR NRP1 mod: modulators of CendR peptide binding to NRP-1, primary screen, biochemical, fluorescence polarization, uHTS | Neuropilin-1 (Homo sapiens), O14786 | FAM-RPARPAR peptide binding to NRP-1 | inhibition, % at 25 µM | 360,000 tested, 0.85% active;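 active = inhibition or corrected inhibition above about 18%, plus a signal ratio from 0.5 to 1.5, limit read from the data, passing the limit was not always enough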
Target sequence (O14786 whole entry, looked up): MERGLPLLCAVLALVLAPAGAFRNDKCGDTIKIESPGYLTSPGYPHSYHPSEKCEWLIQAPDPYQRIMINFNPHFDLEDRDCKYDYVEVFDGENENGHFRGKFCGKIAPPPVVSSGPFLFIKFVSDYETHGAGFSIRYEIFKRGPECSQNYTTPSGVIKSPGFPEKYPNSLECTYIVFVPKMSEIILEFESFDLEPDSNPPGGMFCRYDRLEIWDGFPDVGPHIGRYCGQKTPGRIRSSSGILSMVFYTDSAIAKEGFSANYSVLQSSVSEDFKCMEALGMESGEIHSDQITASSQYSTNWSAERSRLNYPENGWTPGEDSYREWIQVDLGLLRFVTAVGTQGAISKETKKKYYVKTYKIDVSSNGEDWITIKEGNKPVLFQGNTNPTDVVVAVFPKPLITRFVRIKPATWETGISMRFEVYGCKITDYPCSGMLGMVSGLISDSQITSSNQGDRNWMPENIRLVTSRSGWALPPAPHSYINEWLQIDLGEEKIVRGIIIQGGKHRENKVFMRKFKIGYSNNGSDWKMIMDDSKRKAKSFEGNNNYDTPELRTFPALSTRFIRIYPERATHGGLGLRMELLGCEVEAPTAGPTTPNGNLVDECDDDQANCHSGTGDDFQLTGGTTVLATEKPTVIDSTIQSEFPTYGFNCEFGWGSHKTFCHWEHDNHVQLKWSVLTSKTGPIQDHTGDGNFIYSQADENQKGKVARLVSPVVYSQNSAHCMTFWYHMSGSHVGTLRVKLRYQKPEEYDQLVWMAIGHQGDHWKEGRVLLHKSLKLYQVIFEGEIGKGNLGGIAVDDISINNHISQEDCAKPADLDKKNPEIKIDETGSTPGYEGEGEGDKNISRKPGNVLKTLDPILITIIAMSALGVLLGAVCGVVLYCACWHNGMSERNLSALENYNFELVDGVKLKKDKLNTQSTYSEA
ADAM17 inh: ADAM17 inhibitors, primary screen, biochemical, QFRET | Disintegrin and metalloproteinase domain-containing protein 17 (Homo sapiens), P78536 | 370,000 tested, 0.83% active | recombinant ADAM17, EDANS/DABCYL FRET peptide cleavage | AID 720648, 2013 | inhibition, % at 6.95 µM;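 active = inhibition above the mean of compounds lying between control limits plus 3 SD, set per campaign, cut at about 8.5% in these data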;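 note: 0% = DMSO-only wells as the low control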
ADAM10 inh: human ADAM10 inhibitors, primary screen, biochemical, QFRET, HTS. inhibition, % at 7 µM. 370,000 tested, 0.62% active. recombinant ADAM10, EDANS/DABCYL FRET peptide cleavage, 3 h. AID 720582, 2013. Disintegrin and metalloproteinase domain-containing protein 10 (Homo sapiens), O14672;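 active = inhibition above a per-campaign cutoff equal to the mean of compounds falling between control-based bounds plus 3 SD, cut at about 20% in these data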;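 note: 0% = DMSO wells while the 100% control is not disclosed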
KLK7 zymogen act: proKLK7 zymogen activators, primary screen, biochemical, fluorescence intensity; Kallikrein-7 (Homo sapiens), P49862; purified proKLK7, EDANS-DABCYL substrate fluorescence; 100% is mature enzyme control, 0% vehicle; activation, % at 7 µM; 370,000 tested, 0.9% active; AID 652039, 2013;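 active = activation above the mean of all tested compounds plus 3 SD, computed per campaign excluding outliers beyond control limits, cut at about 13% in these data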
HGIII-sPLA2 inh: human group III sPLA2 inhibitors, primary screen, biochemical, QFRET, BODIPY PC-A2 liposome substrate; AID 743126, 2013; inhibition, % at 12.2 µM; Group 3 secretory phospholipase A2 (Homo sapiens), Q9NZ20; QFRET BODIPY PC-A2 liposome hydrolysis, fluorescence; 370,000 tested, 0.56% active;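 active = inhibition above mean plus 3 SD of compounds lying within the high and low control bounds, cut at about 19% in these data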;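 note: 0% = median of test compound wells and 100% = no enzyme DMSO wells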
ADAM10 ctr: ADAM10 inhibitors, counter-screen for ADAM17 exosite inhibitor project, biochemical, FRET, human ADAM10; shares compounds with ADAM17 inh; recombinant ADAM10, EDANS/DABCYL FRET peptide cleavage, 3 h; inhibition, % at 6.95 µM; 2,900 tested, 47% active;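 active = mean inhibition over the triplicate runs exceeds the activity threshold set in the earlier primary screen, cut at about 20% in these data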;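 note: 0% = DMSO wells and 100% = marimastat wells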
ADAM17 confirm: ADAM17 inhibitors, hit retest, confirmation, biochemical, QFRET peptide cleavage; shares compounds with ADAM17 inh; recombinant ADAM17, EDANS/DABCYL QFRET peptide cleavage; inhibition, % at 6.95 µM; 2,900 tested, 65% active; AID 743257, 2014;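 active = mean inhibition across replicates above the hit cutoff set in the primary screen, cut at about 8.5% in these data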;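 note: 0% = DMSO wells and 100% = marimastat wells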
sPLA2 confirm: human group III sPLA2 inhibitors, confirmation, biochemical, QFRET, triplicate; shares compounds with HGIII-sPLA2 inh; recombinant hGIII-sPLA2, BODIPY PC-A2 QFRET fluorescence; inhibition, % at 12.2 µM; 2,000 tested, 34% active; AID 743280, 2014;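 active = mean inhibition across triplicates above the hit cutoff set in the earlier primary screen, cut at about 19% in these data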;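 note: 0% = enzyme with DMSO and 100% = DMSO wells lacking enzyme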
535nm interf: 535nm fluorescence optical interference, confirmation, artefact control for HGIII-sPLA2 inhibitor project, biochemical, QFRET; BODIPY FL product fluorescence interference; 2,000 tested, 8.5% active; shares compounds with HGIII-sPLA2 inh; AID 743282, 2014; inhibition, % at 12.2 µM;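 active = average inhibition above the solvent-only control mean plus 3 SD, cut at about 6% in these data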;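 note: 0% = DMSO with substrate plus product and 100% = DMSO with substrate alone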
BODIPY interf DR: 535nm fluorescence optical interference, dose response, artefact control for HGIII-sPLA2 inhibitor project, biochemical, QFRET; shares compounds with HGIII-sPLA2 inh; BODIPY FL product fluorescence interference, cell-free; IC50, µM; 240 tested, under 10 active;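 active = IC50 at or below 10 µM; inactive = IC50 above 10 µM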
The depositor's hits bear a star; / = no result given.

SMILES	CendR NRP1 mod	ADAM17 inh	ADAM10 inh	KLK7 zymogen act	HGIII-sPLA2 inh	sPLA2 confirm	535nm interf	others
O=C(CN1C(=O)[C@@H](Cc2c[nH]c3ccccc23)N=C(c2ccccc2)c2ccccc21)NC1CCCCC1	/	8.4	12.2	-0.1	-81.0	/	/
COc1ccc(OCC(=O)Nc2ccc(Cl)cc2C(=O)c2ccccc2)cc1	-3.0	9.1*	12.3	0.3	8.4	/	/	ADAM10 ctr=-2.9;ADAM17 confirm=-1.0
CC(C)NC1(c2ccccc2)CCCCC1	/	0.1	-3.7	0.3	0.0	/	/
CN1CC(Br)C(=O)NC1=O (stereo unspecified)	4.6	-4.4	-3.0	-0.6	-2.2	/	/
O=C1CN=C(c2ccc[nH]2)c2cc(Cl)ccc2N1	4.1	-3.5	2.2	0.5	2.9	/	/
Cc1cc(-c2cc(C)c(N)c(C)c2)cc(C)c1N	10.4	2.4	15.3	-0.5	21.9*	21.6*	0.9
CCOc1ccc(-n2c(-c3cccs3)nc3ccccc3c2=O)cc1	-1.3	-3.0	3.5	-0.4	-0.5	/	/
CC(C)Oc1ccc(CCN)cc1Cl	4.3	1.2	-0.2	-0.1	22.5*	4.2	-7.2
COP(=O)(C(=O)Nc1ccccc1)C(CC(C)C)NC(=O)OCc1ccccc1 (stereo unspecified)	/	-0.9	11.1	0.3	3.1	/	/
CN1CCN(c2ccc([N+](=O)[O-])c3cccnc23)CC1	8.3	-4.7	5.1	0.4	-2.7	/	/
CN(C)c1ccc(/C=C/c2cc[n+](C)c3ccccc23)cc1	-16.5	-1.4	1.9	0.3	26.1*	33.4*	-14.1	BODIPY interf DR=>122
CCCCn1c(O)c(C=NCc2ccc3c(c2)OCO3)c(=O)[nH]c1=O	-1.7	-1.5	-4.5	0.4	1.4	/	/
CN=C1CN=C(c2ccc[nH]2)c2cc(Cl)ccc2N1	/	-6.4	-5.0	/	19.4*	7.6	1.2
CCOC(=O)c1sc(/N=C/c2c(O)n(-c3ccccc3)c(=O)[nH]c2=O)c(C#N)c1C	-121.1	-8.5	-30.8	0.4	-9.8	/	/
O=P(NS(=O)(=O)c1ccccc1)(Oc1ccccc1)Oc1ccccc1	-7.0	8.7*	2.3	-0.1	-28.6	/	/	ADAM10 ctr=-1.8;ADAM17 confirm=2.2
O=[N+]([O-])c1ccc(N2CCNCC2)cc1N1CCCCCC1	3.3	-4.2	7.0	-0.8	35.7*	16.6	-12.3
CN(C)c1ccc(/C=C/C=C/c2sc3ccccc3[n+]2C)cc1	-8.9	-1.5	4.3	-0.7	20.7*	40.7*	-14.6	BODIPY interf DR=>122
COc1ccc(-n2c(/C=C/c3ccc(O)cc3)nc3ccccc3c2=O)cc1	-1.2	-2.1	-9.3	-0.3	-31.8	/	/
Cc1ccccc1NC(=O)c1cc(-c2ccccc2)n(CCCN2CCOCC2)c1C	-3.5	-12.7	-35.5	0.7	-19.2	/	/
CC(=Nc1ccccc1N)c1c(O)n(C)c(=O)n(C)c1=O	-4.8	-6.9	-10.2	-0.6	20.2*	6.3	-6.0
CCCCc1ccc2[nH]cc(CCN)c2c1	6.0	-3.7	4.9	-0.2	30.0*	7.7	-14.4
CC(C)Oc1ccc(C2(C#N)CC[N+](C)(C)CC2)cc1	-1.4	-6.3	-11.0	-0.4	22.0*	-2.4	-4.3
CCc1cc(OC)c(CCN)cc1OC	/	-0.9	-6.5	0.8	-1.9	/	/
O=c1[nH]c(=O)n(Cc2ccco2)c(O)c1C=NCc1ccc2c(c1)OCO2	-14.2	9.3*	-50.9	0.4	1.7	/	/	ADAM10 ctr=10.0;ADAM17 confirm=3.5
C[C@H]1CNCCN1c1ccc(N2CC[C@@H](O)C2)c(C#N)c1	/	-12.2	-49.4	1.5	10.2	/	/
SMILES	CendR NRP1 mod	ADAM17 inh	ADAM10 inh	KLK7 zymogen act	HGIII-sPLA2 inh	sPLA2 confirm	535nm interf	others
COc1ccccc1OCCCn1cc(C(C)=O)c2ccccc21	0.2	10.3*	5.2	0.4	4.2	/	/	ADAM10 ctr=-3.3;ADAM17 confirm=3.6
COP(=O)(OC)OC=C(Cl)Cl	/	0.5	-21.6	0.5	0.3	/	/
COC(=O)C1C(OC(=O)c2ccccc2)CC2CCC1[N+]2(C)C (stereo unspecified)	/	-1.4	1.4	0.7	0.1	/	/
CC(=NCCc1ccccc1)c1c(O)n(C)c(=O)n(C)c1=O	-5.3	2.2	4.8	0.4	1.0	/	/
O=C(NC1CCCCC1)N1Cc2ccc(Br)cc2-n2nncc2C1	/	-4.9	-13.2	0.1	9.7	/	/
O=[N+]([O-])c1ccc(NCCO)c2ncccc12	-5.6	-3.4	-1.5	-0.3	21.6*	4.3	-1.5
CC1OC(OC2CC(O)C3(CO)C4C(O)CC5(C)C(C6=CC(=O)OC6)CCC5(O)C4CCC3(O)C2)C(O)C(O)C1O (stereo unspecified)	-6.8	-3.1	-22.8	-0.2	27.7*	3.9	-5.6
CCOC(=O)c1c(/N=C/c2c(O)n(-c3cccc(C)c3)c(=O)[nH]c2=O)sc2c1CCCC2	-45.6	-5.4	-7.8	0.3	20.4*	12.9	-3.5
